# Assay outcomes as filed in PubChem BioAssay.
# GDH-TPI counter-1: counter-screen for M. tuberculosis FBA inhibitors: GDH-TPI coupled enzymes; inhibition, % at 4.8 µM; actives 1.2% (n = 360,000); GDH-TPI coupled enzyme counterscreen, NADH absorbance; in the data active = inhibition above about 30%;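 note: 0% = DMSO wells and 100% = wells lacking the enzyme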
# Mtb betalactam: beta-lactam sensitization of Mtb H37Rv. M. tuberculosis H37Rv growth with meropenem, percent inhibition. inhibition, % at 25 µM. actives 0.27% (n = 330,000). AID 434955; call rule not given here;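 note: growth measured after seven days incubation then overnight dye step; 0% = bacteria only wells and 100% = bacteria with antibiotic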
# VHR inh abs: DUSP3 (human) phosphatase inhibition. recombinant VHR phosphatase, pNPP absorbance. inhibition, % at 13.3 µM. actives 0.52% (n = 290,000). AID 1654; in the data active = inhibition above about 50%
# Target sequence (P51452 whole entry, looked up): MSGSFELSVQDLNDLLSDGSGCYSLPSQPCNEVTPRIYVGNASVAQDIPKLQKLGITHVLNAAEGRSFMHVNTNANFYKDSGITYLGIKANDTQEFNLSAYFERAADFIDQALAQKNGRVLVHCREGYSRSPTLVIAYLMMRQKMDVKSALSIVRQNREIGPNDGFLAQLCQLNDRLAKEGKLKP
# Mtb FBA inh: inhibits M. tuberculosis FBA enzyme | P9WQA3 | purified M. tuberculosis FBA, fluorescence read-out | inhibition, % at 1 µM | actives 2.3% (n = 360,000) | AID 588726;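 note: 0% = vehicle and 100% = reference inhibitor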
# Target sequence (P9WQA3 whole entry, looked up): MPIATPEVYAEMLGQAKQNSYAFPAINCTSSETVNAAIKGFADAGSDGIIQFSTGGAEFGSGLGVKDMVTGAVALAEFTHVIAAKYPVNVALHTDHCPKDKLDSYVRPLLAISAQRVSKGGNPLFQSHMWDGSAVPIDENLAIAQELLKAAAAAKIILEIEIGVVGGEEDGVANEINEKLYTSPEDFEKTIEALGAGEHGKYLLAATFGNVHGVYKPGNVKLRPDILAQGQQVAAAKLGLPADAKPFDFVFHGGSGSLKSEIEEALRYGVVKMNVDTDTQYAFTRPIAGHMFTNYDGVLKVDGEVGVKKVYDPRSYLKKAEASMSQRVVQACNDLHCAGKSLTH
# Mtb hypoxia rep: reduces hypoxia-regulated biosensor signal in M. tuberculosis; M. tuberculosis hypoxia-regulated fluorescent reporter, fluorescence; fluorescence inhibition, % (test concentration not listed); actives 0.1% (n = 300,000); in the data active = fluorescence inhibition mostly above about 23%, no sharp cut-off; inactive = mostly below about 17%
# Mtb FBA inh conf: Mtb FBA inhibition, confirmed. inhibition, % at 1 µM. actives 78% (n = 5,600). shares compounds with Mtb FBA inh. purified M. tuberculosis FBA, fluorescence read-out;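 note: 0% = vehicle wells and 100% = reference inhibitor wells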
# GDH-TPI counter-2: inhibits GDH-TPI coupling enzymes, flagging Mtb FBA hits; shares compounds with Mtb FBA inh; actives 81% (n = 5,600); inhibition, % at 1 µM; GDH-TPI coupled enzyme counterscreen, fluorescence; in the data active = inhibition above about 10%
# * marks the source's active call; other numbers are inactive results; . = not tested or not shown; + = active, no number. The list is not random: actives were taken first. Their share in the collection is about 3.6%. Cut-off read from the data, not from the text of the source, unless noted: active = inhibition above about 27%; inactive = the rest.
SMILES,GDH-TPI counter-1,Mtb betalactam,VHR inh abs,Mtb FBA inh,Mtb hypoxia rep,Mtb FBA inh conf,GDH-TPI counter-2
COC(=O)Nc1nnc(-c2ccncc2)s1,18.7,-2.7,-13.2,107.8*,1.9,58.8*,56.4*
N#Cc1cc2ccccc2nc1N,25.6,-8.1,-3.0,75.0*,2.2,65.2*,48.5*
NN=C(c1ccccc1)c1ccccc1,14.5,-9.8,.,-0.2,6.0,.,.
COCCNC(=O)C(C#N)=Cc1ccc(-c2ccc(OC)cc2[N+](=O)[O-])o1,.,.,.,.,-6.6,.,.
CCN1C(=O)c2cccc3c(S(=O)(=O)N4CCNCC4)ccc1c23,21.4,-0.9,.,27.8*,2.7,73.2*,65.1*
Cc1ccc(NC(=O)Cn2nc(C)c([N+](=O)[O-])c2C)cc1C,-1.8,10.9,16.6,36.5*,-1.2,-5.3,-6.3
CN1C(=S)SC(N(O)C(=O)Nc2cccc3ccccc23)C1(C)C (stereo not given),-4.5,-2.4,17.7,44.3*,.,34.8*,24.5*
CCc1ccc(-c2cc(C(=O)NCc3ccccn3)c3ccccc3n2)cc1,-1.1,82.9,11.9,29.1*,10.9,88.4*,64.5*
COc1ccccc1C(=O)NCCNc1nc2cc(C)cc(C)c2cc1C#N,9.6,7.2,-22.7,5.5,-0.4,.,.
CCCc1cc(=O)n2c([nH]c3ccccc32)c1C#N,-0.2,-4.8,27.1,54.1*,16.3,+,195.3*
COc1ccc(NC(=O)CN(C)C(=O)c2cc(-c3ccco3)nc3ccccc23)cc1,13.6,-5.7,.,45.1*,2.6,+,+
COC(=O)C1=C(c2cc3ccccc3o2)CC2CCC1N2C(=O)N1CCCC1 (stereo not given),.,.,.,.,0.0,.,.
COc1cc(CNc2ncnc3c2[nH]c2ccc(C)cc23)cc(OC)c1,4.8,85.4,17.2,35.4*,14.4,-5.3,-0.5
CCCCCC(=O)Nc1cccc(-c2nc3ncccc3o2)c1,8.2,-1.1,16.5,41.2*,4.8,72.0*,61.0*
Cc1c(C)c2ccc(OC(C)C(=O)NCCCn3ccnc3)c(C)c2oc1=O (stereo not given),20.7,5.6,11.4,55.3*,15.4,66.6*,50.7*
COc1cc(C=NNC(=O)c2cccc(NC(=O)c3ccccc3Cl)c2)ccc1O,.,.,.,.,11.1,.,.
Cc1nn(-c2ccccc2)c(Cl)c1C=NNC(=O)CNC(=O)c1ccccc1Cl,.,.,.,.,6.7,.,.
Cc1ccc(S(=O)(=O)Oc2ccccc2C=NNc2ccc(C(=O)O)cc2)cc1,.,.,.,.,13.3,.,.
COP(=O)(OC)c1nc(-c2ccccc2)oc1NCc1ccccc1,4.8,4.9,11.9,106.7*,1.8,86.0*,69.5*
CC(=NNS(=O)(=O)c1ccccc1)c1ccc(NC(=O)C2CC2)cc1,.,.,.,.,11.1,.,.
COc1cc2[nH]c(C(=O)N3CCN(c4ccccc4F)CC3)cc2c(OC)c1OC,11.0,0.6,-11.9,44.5*,-4.4,+,+
COn1c(-c2ccccc2)nc2c1CCc1c-2no[n+]1[O-],6.8,-0.9,-4.6,-1.4,.,.,.
Cc1cc(=O)[nH]c(N=C(N)Nc2ccc3c(c2)OCCO3)n1,.,.,.,.,11.0,.,.
CCOC(=O)c1[nH]c2ccc(C(=O)OC)cc2c1C(=O)OCC,7.6,18.1,20.5,45.9*,0.8,113.7*,93.2*
CCOC(=O)c1c(N)n(Cc2ccco2)c2nc3ccccc3nc12,14.7,-9.1,18.8,77.4*,0.1,198.3*,171.9*
SMILES,GDH-TPI counter-1,Mtb betalactam,VHR inh abs,Mtb FBA inh,Mtb hypoxia rep,Mtb FBA inh conf,GDH-TPI counter-2
CCN1C(=O)C(=CN2CCN(c3ccccc3)CC2)SC1=S,.,.,.,.,5.9,.,.
CCOC(=O)c1cc(-c2ccccc2)sc1NC(=O)C(C)C,1.1,10.4,-38.2,36.8*,-4.8,125.3*,112.7*
Nc1ccccc1C(=O)NCC1(c2ccccc2)CCCC1,-17.1,3.4,34.6,33.2*,9.2,159.7*,128.0*
Cc1cc(C[n+]2ccsc2N)c2ncccc2c1,8.1,1.7,-11.0,0.2,7.1,.,.
CCOC(=O)COc1c(OC)cc(Cl)cc1C1Nc2ccccc2C(=O)N1c1ccccc1 (stereo not given),6.0,2.4,26.9,38.6*,5.8,144.0*,117.8*
CC(=O)Nc1ccc(C(=O)Nc2ccc(S(=O)(=O)Nc3nccc(C)n3)cc2)cc1,3.1,2.0,43.8,-2.1,14.8,.,.
O=C(NN=Cc1ccc([N+](=O)[O-])s1)C(O)c1ccccc1 (stereo not given),.,.,.,.,13.3,.,.
Cc1ccccc1OC(C)C(=O)NCc1cccnc1 (stereo not given),-3.1,-3.1,-21.5,0.5,8.5,.,.
COc1cccc2c(=O)c(C(=O)NCCc3ccccc3)c[nH]c12,10.0,.,.,48.5*,18.7,63.4*,45.1*
O=C(Cc1nc2ccccc2s1)c1ccc(O)cc1O,.,-7.9,-13.2,.,.,.,.
N#Cc1c(C(F)(F)F)cc(-c2ccccc2)nc1SCCN1CCOCC1,1.4,6.1,20.8,46.9*,8.0,-2.0,-5.0
N#Cc1ccc(CCc2ccccc2)[nH]c1=O,16.7,.,.,31.3*,0.6,1.5,0.0
O=C(Cn1nnc(N2CCCC2)n1)NN=Cc1ccc(Cl)cc1,.,.,.,.,-5.9,.,.
CCOC(=O)COc1c(OC)cc(Cl)cc1C1Nc2ccccc2C(=O)N1c1ccc(F)cc1 (stereo not given),8.7,4.2,-16.4,33.2*,5.9,24.1,12.2*
COc1ccc2[nH]c3c(c(=O)c2c1)CCCC3,.,.,.,30.1*,.,+,153.3*
CCCCn1c(=NC(=O)c2cccnc2)c(C(=O)OCC)cc2c(=O)n3ccccc3nc21,-11.6,.,2.3,55.5*,-85.3,133.7*,90.8*
CNC(=O)c1cc2c(ccc3ccccc32)o1,10.9,0.2,3.0,50.6*,5.1,127.5*,102.3*
COC(=O)CN1C(=O)C2C(C=Cc3ccccc3)N3C(=O)CN(Cc4ccccc4)C(=O)[C@@]3(C)C2C1=O (stereo not given in full),.,.,.,.,3.0,.,.
CC(=O)c1c(C)[nH]c(C(=O)COC(=O)c2cccnc2Cl)c1C,5.6,-3.2,.,0.0,.,.,.
COc1cccc(-c2c(-c3cc(OC)cc(OC)c3)n(C)c3ccc(Br)cc23)c1,22.7,4.8,.,6.8,2.3,.,.
Cn1nc(-c2ccccc2)c2cc(C(=O)O)sc21,7.9,-2.5,35.7,48.8*,6.9,1.2,0.5
COc1cccc(-c2c(-c3cc(OC)cc(OC)c3)n(C)c3ccc(-c4ccc5[nH]ccc5c4)cc23)c1,24.4,-8.1,.,42.2*,18.4,+,+
COc1cc2oc3ccc(C#Cc4ccccn4)cc3c(=O)c2cc1OC,5.0,0.3,.,67.4*,-10.5,-3.2,-5.0
CCN(c1cccc(C)c1)S(=O)(=O)c1ccc2c(c1)oc(=O)n2C,2.0,-0.7,.,78.7*,16.6,49.2*,46.1*
O=c1[nH]c(=O)n(CCC2=CCCCC2)c(O)c1C=NCc1cccnc1,3.5,-2.2,10.2,-1.5,4.0,.,.
CCOC(=O)c1cc2c(=O)n3ccccc3nc2n(Cc2ccco2)c1=NC(=O)c1ccc(OC)cc1OC,16.0,-6.2,26.2,103.9*,3.1,91.3*,88.1*
